Reference: the supplement of paper PMC11001985

Compound: C#CCNC(=O)CCSSCCC(=O)NCCc1ccc(C=O)c(C=O)c1
Assay: lysine labeling ratio R10:1 (500 µM / 50 µM probe), SILAC-ABPP in living cells; higher = lower intrinsic lysine reactivity toward the probe, active = 2 or less
Conditions: HeLa; probe concentrations 500 vs 50 µM
Method in brief: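 R, given per lysine, is the filtered median high-probe/low-probe MS1 peptide ratio, with the median then taken across forward and reverse replicates. Cells were living SILAC light and heavy HeLa cells in PBS at room temperature, labelled with 50 µM or 500 µM of an alkyne-tagged, disulfide-linked lysine probe. The ceiling applied is 20.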

Sequence of UniProt P35221 (P35221 whole entry): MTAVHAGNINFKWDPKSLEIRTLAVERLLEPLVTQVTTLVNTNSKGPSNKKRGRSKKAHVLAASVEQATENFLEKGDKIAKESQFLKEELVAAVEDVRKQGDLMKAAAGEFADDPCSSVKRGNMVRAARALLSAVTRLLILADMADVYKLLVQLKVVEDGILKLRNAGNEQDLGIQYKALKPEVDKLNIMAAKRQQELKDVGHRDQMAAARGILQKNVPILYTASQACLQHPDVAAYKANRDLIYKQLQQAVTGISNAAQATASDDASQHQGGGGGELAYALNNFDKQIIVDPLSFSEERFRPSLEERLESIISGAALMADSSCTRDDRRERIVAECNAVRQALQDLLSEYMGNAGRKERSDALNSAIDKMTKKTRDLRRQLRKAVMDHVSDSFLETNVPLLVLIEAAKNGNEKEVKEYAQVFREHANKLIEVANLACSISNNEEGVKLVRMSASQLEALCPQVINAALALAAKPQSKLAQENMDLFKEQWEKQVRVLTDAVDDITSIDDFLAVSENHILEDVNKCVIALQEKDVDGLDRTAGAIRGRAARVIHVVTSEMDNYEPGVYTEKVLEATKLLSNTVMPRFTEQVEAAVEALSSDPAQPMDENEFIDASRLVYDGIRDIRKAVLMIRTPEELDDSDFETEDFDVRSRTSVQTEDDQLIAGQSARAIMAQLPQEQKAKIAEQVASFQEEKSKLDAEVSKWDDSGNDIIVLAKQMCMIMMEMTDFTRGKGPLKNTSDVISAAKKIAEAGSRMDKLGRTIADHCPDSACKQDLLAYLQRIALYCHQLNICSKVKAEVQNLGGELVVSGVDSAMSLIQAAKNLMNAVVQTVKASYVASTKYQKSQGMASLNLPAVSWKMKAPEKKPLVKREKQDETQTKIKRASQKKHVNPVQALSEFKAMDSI
Sequence of UniProt P08670 (P08670 whole entry): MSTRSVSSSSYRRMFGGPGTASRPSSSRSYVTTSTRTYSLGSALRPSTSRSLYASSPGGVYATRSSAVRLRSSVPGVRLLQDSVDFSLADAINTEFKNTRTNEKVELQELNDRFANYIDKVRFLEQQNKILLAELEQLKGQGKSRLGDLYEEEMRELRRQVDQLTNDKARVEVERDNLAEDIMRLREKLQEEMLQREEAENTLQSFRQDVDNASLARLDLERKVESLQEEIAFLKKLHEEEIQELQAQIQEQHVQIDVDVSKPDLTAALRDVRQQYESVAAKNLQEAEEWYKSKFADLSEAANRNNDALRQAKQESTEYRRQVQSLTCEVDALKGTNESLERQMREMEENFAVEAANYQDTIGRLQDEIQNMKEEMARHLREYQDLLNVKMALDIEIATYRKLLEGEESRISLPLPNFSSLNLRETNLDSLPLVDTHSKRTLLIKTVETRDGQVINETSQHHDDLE
Sequence of UniProt P62316 (P62316 whole entry): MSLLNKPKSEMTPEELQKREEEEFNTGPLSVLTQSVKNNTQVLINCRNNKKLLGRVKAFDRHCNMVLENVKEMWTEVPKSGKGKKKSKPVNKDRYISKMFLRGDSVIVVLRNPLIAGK
Sequence of UniProt P13010 (P13010 whole entry): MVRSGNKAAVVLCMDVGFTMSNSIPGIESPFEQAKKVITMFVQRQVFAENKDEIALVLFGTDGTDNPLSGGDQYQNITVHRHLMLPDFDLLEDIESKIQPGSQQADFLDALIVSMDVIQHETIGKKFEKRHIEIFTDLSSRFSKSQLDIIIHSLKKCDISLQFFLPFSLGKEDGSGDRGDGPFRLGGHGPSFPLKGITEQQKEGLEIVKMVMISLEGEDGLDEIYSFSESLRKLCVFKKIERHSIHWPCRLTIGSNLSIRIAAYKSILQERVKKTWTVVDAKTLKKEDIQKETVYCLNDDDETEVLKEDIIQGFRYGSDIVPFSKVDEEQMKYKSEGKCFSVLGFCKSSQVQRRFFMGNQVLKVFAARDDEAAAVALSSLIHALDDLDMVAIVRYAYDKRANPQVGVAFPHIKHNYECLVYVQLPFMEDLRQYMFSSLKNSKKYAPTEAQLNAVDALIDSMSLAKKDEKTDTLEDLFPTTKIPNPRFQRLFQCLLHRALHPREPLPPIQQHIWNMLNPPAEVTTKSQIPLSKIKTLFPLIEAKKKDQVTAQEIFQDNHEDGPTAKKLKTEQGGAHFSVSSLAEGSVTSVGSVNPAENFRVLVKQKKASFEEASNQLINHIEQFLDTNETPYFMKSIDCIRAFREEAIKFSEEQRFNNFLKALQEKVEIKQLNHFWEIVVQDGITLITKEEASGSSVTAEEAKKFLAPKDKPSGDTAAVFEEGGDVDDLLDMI
Sequence of UniProt O00159 (O00159 whole entry): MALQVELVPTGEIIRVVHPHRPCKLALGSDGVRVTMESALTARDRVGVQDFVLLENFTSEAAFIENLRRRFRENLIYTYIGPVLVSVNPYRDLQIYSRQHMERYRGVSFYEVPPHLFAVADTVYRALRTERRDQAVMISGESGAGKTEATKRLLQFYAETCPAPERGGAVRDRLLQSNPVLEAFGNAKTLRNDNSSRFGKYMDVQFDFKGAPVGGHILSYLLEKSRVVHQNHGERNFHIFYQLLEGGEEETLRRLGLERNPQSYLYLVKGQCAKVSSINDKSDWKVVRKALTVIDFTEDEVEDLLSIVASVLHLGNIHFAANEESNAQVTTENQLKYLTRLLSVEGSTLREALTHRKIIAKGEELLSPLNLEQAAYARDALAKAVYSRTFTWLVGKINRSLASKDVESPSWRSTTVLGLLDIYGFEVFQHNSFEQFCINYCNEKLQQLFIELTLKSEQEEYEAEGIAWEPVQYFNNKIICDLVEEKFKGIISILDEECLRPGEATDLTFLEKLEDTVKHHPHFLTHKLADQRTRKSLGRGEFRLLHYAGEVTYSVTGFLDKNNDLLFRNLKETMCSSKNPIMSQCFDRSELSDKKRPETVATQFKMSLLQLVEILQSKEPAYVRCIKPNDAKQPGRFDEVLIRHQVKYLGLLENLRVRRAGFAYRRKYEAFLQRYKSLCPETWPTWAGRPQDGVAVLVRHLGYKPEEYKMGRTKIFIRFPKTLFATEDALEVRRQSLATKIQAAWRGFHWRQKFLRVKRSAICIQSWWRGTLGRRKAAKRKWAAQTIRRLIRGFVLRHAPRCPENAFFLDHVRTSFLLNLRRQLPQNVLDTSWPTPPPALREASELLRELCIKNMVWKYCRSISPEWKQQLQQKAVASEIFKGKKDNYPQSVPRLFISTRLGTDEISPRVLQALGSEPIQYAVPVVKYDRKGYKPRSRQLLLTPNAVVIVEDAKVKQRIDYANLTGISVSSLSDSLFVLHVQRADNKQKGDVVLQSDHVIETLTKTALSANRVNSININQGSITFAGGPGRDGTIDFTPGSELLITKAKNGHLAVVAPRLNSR
Sequence of UniProt P35241 (P35241 whole entry): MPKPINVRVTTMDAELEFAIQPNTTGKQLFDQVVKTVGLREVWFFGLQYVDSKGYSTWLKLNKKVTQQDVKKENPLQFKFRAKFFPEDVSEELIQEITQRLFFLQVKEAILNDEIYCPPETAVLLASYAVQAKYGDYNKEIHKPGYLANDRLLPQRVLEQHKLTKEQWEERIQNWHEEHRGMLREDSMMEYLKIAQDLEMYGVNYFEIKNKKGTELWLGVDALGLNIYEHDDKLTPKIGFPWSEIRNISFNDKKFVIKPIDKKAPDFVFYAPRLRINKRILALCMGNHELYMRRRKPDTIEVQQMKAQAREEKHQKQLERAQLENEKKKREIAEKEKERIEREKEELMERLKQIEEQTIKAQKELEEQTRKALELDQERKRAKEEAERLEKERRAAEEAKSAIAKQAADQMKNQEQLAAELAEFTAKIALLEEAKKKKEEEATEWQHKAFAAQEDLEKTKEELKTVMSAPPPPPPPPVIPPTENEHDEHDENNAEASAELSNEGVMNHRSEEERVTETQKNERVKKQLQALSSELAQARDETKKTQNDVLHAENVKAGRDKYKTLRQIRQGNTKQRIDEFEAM
Sequence of UniProt P04083 (P04083 whole entry): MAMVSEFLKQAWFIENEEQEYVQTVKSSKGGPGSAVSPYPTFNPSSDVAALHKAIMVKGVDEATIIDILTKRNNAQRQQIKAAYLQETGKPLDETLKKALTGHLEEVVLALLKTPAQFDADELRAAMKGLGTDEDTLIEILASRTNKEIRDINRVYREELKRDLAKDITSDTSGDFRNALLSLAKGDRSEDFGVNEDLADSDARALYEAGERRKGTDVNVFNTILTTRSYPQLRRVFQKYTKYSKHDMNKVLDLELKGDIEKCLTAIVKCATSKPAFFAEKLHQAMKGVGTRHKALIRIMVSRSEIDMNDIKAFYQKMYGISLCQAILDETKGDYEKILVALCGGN
Sequence of UniProt P80723 (P80723 whole entry): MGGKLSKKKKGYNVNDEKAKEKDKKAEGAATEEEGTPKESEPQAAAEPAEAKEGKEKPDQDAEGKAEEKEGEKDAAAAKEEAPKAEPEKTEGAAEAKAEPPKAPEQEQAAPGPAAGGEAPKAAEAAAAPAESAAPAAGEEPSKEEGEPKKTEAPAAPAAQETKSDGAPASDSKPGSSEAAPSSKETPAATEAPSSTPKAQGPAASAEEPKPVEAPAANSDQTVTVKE
Sequence of UniProt Q8N441 (Q8N441 whole entry): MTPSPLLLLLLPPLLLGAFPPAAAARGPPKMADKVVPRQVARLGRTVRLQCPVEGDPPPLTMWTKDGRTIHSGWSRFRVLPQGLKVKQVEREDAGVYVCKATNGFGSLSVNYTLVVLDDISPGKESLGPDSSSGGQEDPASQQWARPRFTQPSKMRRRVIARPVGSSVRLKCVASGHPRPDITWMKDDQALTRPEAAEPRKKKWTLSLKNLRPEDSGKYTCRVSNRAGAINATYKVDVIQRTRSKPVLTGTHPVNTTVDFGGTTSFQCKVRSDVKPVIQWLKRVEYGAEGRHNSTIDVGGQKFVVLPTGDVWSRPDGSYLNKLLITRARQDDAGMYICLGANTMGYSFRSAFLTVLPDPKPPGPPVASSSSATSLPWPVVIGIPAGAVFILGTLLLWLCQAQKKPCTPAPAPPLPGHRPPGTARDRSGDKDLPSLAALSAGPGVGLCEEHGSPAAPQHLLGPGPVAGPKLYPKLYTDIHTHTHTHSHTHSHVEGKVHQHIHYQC

Target | lysine labeling ratio R10:1
ITGB1 (lysine site: K90) (UniProt P05556) | 3.53 (inactive)
PTGFRN (lysine site: K579) (UniProt Q9P2B2) | 2.67 (inactive)
MYO1C (lysine site: K404) (UniProt O00159) | 1.66 (active)
BASP1 (lysine site: K149) (UniProt P80723) | 3.54 (inactive)
XRCC5 (lysine site: K481) (UniProt P13010) | 1.45 (active)
UniProt Q8N441 (lysine site: K34) | 3.03 (inactive)
RPS2 (lysine site: K275) (UniProt P15880) | 1.57 (active)
UniProt P08727 (lysine site: K140) | 2.21 (inactive)
UniProt Q15149 (lysine site: K792) | 1.45 (active)
ANXA1 (lysine site: K185) (UniProt P04083) | 3.58 (inactive)
VIM (lysine site: K445) (UniProt P08670) | 10.9 (inactive)
MYH9 (lysine site: K1387) (UniProt P35579) | 1.88 (active)
UniProt O95084 (lysine site: K189) | 2.74 (inactive)
RDX (lysine site: K520) (UniProt P35241) | 1.76 (active)
UniProt P62316 (lysine site: K18) | 2.06 (inactive)
RARS (lysine site: K60) (UniProt P54136) | 3.02 (inactive)
CTNNA1 (lysine site: K748) (UniProt P35221) | 2.15 (inactive)
